# Measured values published in PubChem BioAssay (NCATS).
# Inconclusive results are not listed. Entries that show only a call come without a potency. Values without a mark were called inactive. Activity calls are given as the source filed them. Calls come from the whole dose curve; as a rule, active = well fitted curve in the direction sought with a large enough effect; inconclusive = small, poorly fitted or top-dose-only effect, or another doubt; inactive = no such curve, though single readings can be large; an effect the other way counts as inactive or inconclusive.
# Legend:
# [1] = Primary qHTS for inhibitors of nuclear receptor binding SET domain protein 2 (NSD2) in an isogenic RCH-ACV NSD2 p.E1099K mutant (9B) (AID 1645876)
# [2] = Primary qHTS for inhibitors of nuclear receptor binding SET domain protein 2 (NSD2) in an RCH-ACV wild type WT cells (2C) (AID 1645877)
# Note: nearly all actives have a fitted effect of over 70% in size.
Structure (SMILES),Potency [1],Potency [2],"activity change, negative = viability loss [1]","activity change, negative = cell killing [2]"
CN1C(=O)c2ccccc2-n2c(nc3ccccc3c2=O)[C@@]12O[C@H]2c1ccccc1,inactive,inactive,,
CC(C)(OC1OC(CO)C(O)C(O)C1O)C1CCC(O)(CO)C2CC(O)C(C)(O)C2C1 (centres undefined),inactive,inactive,,
CC(=O)N1c2ccccc2C2(O)CC3C(=O)NC(CC(C)C)C(=O)N3C12 (centres undefined),inactive,inactive,,
C=C1CC[C@@H]2[C@](C)(CO[C@@H]3O[C@H](CO)[C@@H](O)[C@H](O)[C@H]3O)CCC[C@@]2(C)[C@@H]1CCC1=CCOC1=O,inactive,inactive,,
CC(C)C(=O)O[C@@H]1[C@@H](O)[C@@H](O[C@H]2O[C@H](CO)[C@@H](O)[C@H](O)[C@H]2O)O[C@H](CO)[C@H]1O,inactive,inactive,,
O=C(CCO[C@@H]1O[C@H](CO)[C@@H](O)[C@H](O)[C@H]1O)c1ccc(O)cc1,inactive,inactive,,
C=C1CCC[C@]2(C)C[C@]3(O)OC(=O)C(C)=C3C[C@@H]12,inactive,inactive,,
CCCCS(=O)(=O)Nc1ncnc(OCCOc2ncc(Br)cn2)c1-c1ccc(Br)cc1,inactive,inactive,,
O=C1[C@H](O[C@@H]2O[C@H](CO)[C@@H](O)[C@H](O)[C@H]2O)Oc2ccccc2N1O,inactive,inactive,,
CC(=O)N[C@H]1[C@H](O[C@H]2CC[C@@]3(C)C(CC[C@]4(C)C3CC=C3C5CC(C)(C)CC[C@]5(C(=O)O)[C@H](O[C@@H]5O[C@H](CO)[C@@H](O)[C@H](O)[C@H]5O)C[C@]34C)C2(C)C)O[C@H](CO[C@@H]2OC[C@H](O)[C@H](O)[C@H]2O[C@@H]2OC[C@@H](O)[C@H](O)[C@H]2O)[C@@H](O)[C@@H]1O (some centres undefined),,,-9.03% [at 9.23 µM],-14.8% [at 9.23 µM]
CC(=O)OC1C(O)CC(O[C@@H]2O[C@H](CO)[C@@H](O)[C@H](O)[C@H]2O)C2CCC3C(=O)OC(c4ccoc4)CC3(C)C21 (some centres undefined),inactive,inactive,,
COC(=O)C1C(c2ccc(O)cc2)C(C(=O)OC)C1c1ccc(O)cc1 (centres undefined),inactive,inactive,,
